From PubChem
Only some compounds are listed: those with a hit (about 3.5% of all), similar ones and a draw of the others.
TRb-SRC2 inh: TRbeta-SRC2 interaction inhibition | TRbeta-SRC2 peptide binding, fluorescence polarization; receptor liganded with 1 µM T3 | Potency, µM (titrated, usually from 106 µM), usual class: inhibitors | P10828 | AID 1469 | hit rate 0.065% among 280,000; also: nearly all actives have a fitted effect of over 50% in size
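Decrease in fluorescence polarization of 20 nM Texas Red SRC2 coactivator peptide flagged inhibition of its binding to 0.6 uM TRb LBD; 1 uM T3 included, incubation 5 hr, ex 555/em 632 nm.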
TexasRed fluor: Texas Red fluorescence interference in TRb-SRC2 counter-screen; TRb/SRC2 Texas Red total fluorescence interference; Potency, µM (titrated, usually from 106 µM); hit rate 0.29% among 280,000; AID 1479; active = well fitted curve in either direction with a large enough effect; inconclusive = small, poorly fitted or top-dose-only effect
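Human TRβ ligand-binding domain (0.6 uM) and Texas Red SRC2 peptide (20 nM) in Tris buffer with 1 uM T3 and 5% DMSO were incubated with pinned compound for 5 hr at ambient temperature. Total fluorescence was computed as S + 2P (555/632 nm).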
KDM4E inh: inhibitors of human JMJD2E histone demethylase; hit rate 1.6% among 230,000; JMJD2E catalytic domain, FDH-coupled NADH fluorescence (FDH is formaldehyde dehydrogenase); Potency, µM (titrated, usually from 57.1 µM), usual class: inhibitors; active = well fitted inhibition curve with a large enough effect, not every such curve was filed as active; inconclusive = small, poorly fitted or top-dose-only effect, or another doubt; inactive = no such curve, though single readings can be large or run the other way; also: nearly all actives have a fitted effect of over 50% in size
Target sequence (B2RXH2 1-337 limits assumed): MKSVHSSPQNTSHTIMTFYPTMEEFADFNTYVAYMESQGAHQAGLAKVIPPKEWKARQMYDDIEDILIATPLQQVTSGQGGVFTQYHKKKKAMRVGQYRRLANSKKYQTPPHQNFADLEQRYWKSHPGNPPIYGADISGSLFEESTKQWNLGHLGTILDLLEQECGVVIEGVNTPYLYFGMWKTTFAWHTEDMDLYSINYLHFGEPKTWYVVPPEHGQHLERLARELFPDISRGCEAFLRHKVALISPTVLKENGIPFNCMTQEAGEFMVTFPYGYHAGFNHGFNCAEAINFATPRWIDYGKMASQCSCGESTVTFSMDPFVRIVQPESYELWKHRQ
Tau ThT inhib: inhibitors of human tau fibril formation, thioflavin T binding; P10636; recombinant tau K18 P301L, heparin-induced fibrillization, ThT fluorescence; Potency, µM (highest dose often 57.4 µM), hits mostly inhibitors; hit rate 2.1% among 270,000; also: nearly all actives have a fitted effect of over 55% in size
Target sequence (P10636 561-689 P618L limits assumed): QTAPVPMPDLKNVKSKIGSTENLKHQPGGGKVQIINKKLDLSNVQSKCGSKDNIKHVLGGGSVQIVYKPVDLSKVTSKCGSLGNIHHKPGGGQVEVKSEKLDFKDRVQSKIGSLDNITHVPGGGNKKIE
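Heparin-induced (20 uM) aggregation of recombinant human K18 P301L tau, 15 uM unlabeled with 0.24 uM labeled, pH 7 acetate buffer, 6 hr at 37 C with compound. Fibrils quantified by 30 uM ThT fluorescence after 1 hr ambient incubation.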
Tau FP inhib: tau fibrillization inhibition (FP); P10636; K18 P301L tau heparin fibrillization, Alexa594 FP, 6 h; Potency, µM (titrated, usually from 57.7 µM), actives largely listed as inhibitors; hit rate 0.39% among 280,000; AID 1468; also: nearly all actives have a fitted effect of over 55% in size
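Compound effects on tau fibrillization are measured by Alexa 594 fluorescence polarization (ex 555, em 632 nm). K18 P301L tau is used at 15 uM with 0.24 uM labeled tracer, and 20 uM heparin induces aggregation over 6 hr at 37 C.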
Tau fluor cs: counter-screen for tau fibril formation inhibitors | hit rate 0.93% among 280,000 | tau K18 P301L Alexa594 fluorescence, heparin fibrillization | Potency, µM (series often up to 57.7 µM); also: nearly all actives have a fitted effect of over 55% in size
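Human tau K18 P301L (15 uM unlabeled, 0.24 uM Alexa 594-labeled) in 100 mM sodium acetate pH 7 with 20 uM heparin, 6 hr at 37 C. ThT 30 uM added, 1 hr ambient; Alexa 594 FP and total fluorescence read at 555/632 nm.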
A number is an active result; [ ] = dose if it differs, or a comment. Unless noted, calls follow the shape of the dose curve; as a rule, active = well fitted curve in the direction sought with a large enough effect; inconclusive = small, poorly fitted or top-dose-only effect, or another doubt; inactive = no such curve, though single readings can be large; an effect the other way counts as inactive or inconclusive.

Results for CCOC(=O)c1c(C)c(C(=O)Nc2ccc3c(c2)OCCO3)c(C)n1C ?
TRb-SRC2 inh: inactive; TexasRed fluor: inactive; KDM4E inh: inactive; Tau ThT inhib: inconclusive; Tau FP inhib: inactive; Tau fluor cs: inactive

How did COc1ccc(-c2c(S(=O)(=O)c3ccccc3)cnn2-c2ccccc2)cc1 do in these assays?
TRb-SRC2 inh: inactive; TexasRed fluor: inactive; KDM4E inh: inactive; Tau ThT inhib: inactive; Tau FP inhib: inactive; Tau fluor cs: inactive

Results for CCOc1cc(CNc2ccc3[nH]c(=O)[nH]c3c2)ccc1OCC(=O)NC(C)(C)C ?
TRb-SRC2 inh: inactive; TexasRed fluor: inactive; KDM4E inh: inconclusive; Tau ThT inhib: 13µM; Tau FP inhib: inconclusive; Tau fluor cs: inconclusive

What do the screens show for `COc1cc2c(C(=O)Nc3ccc(C)cc3Br)cn(C)c(=O)c2cc1OC`?
TRb-SRC2 inh: inactive; TexasRed fluor: inactive; Tau ThT inhib: inactive; Tau FP inhib: inactive; Tau fluor cs: inactive

Results for Cc1ccc(NC(=S)N2CCOCC2)cc1 ?
TRb-SRC2 inh: inactive; TexasRed fluor: inactive; KDM4E inh: inactive; Tau ThT inhib: inactive; Tau FP inhib: inactive; Tau fluor cs: inactive

Results for O=C1NN(c2cccc(Br)c2)C(=O)/C1=C/c1ccc(-c2cc([N+](=O)[O-])ccc2O)o1 ?
TRb-SRC2 inh: inactive; TexasRed fluor: inactive; KDM4E inh: inactive; Tau ThT inhib: 2.82µM; Tau FP inhib: inconclusive; Tau fluor cs: 4.47µM[quencher]

How did Cc1cccc(C(=O)Nc2nnc(S(=O)(=O)N3CCOCC3)s2)c1 do in these assays?
TRb-SRC2 inh: inactive; TexasRed fluor: inactive; Tau ThT inhib: 3.55µM; Tau FP inhib: inactive; Tau fluor cs: inactive

How did N#C/C(=C\c1cc(O)c(O)c(O)c1)C(N)=O do in these assays?
TRb-SRC2 inh: inactive; TexasRed fluor: inactive; KDM4E inh: 1µM; Tau ThT inhib: inconclusive; Tau FP inhib: inactive; Tau fluor cs: inactive

What do the screens show for `c1cc2c3c(cccc3c1)NC1(CCCCCC1)N2`?
TRb-SRC2 inh: inactive; TexasRed fluor: inactive; KDM4E inh: 3.55µM; Tau ThT inhib: inconclusive; Tau FP inhib: inactive; Tau fluor cs: inconclusive

How did O=C(NNc1cccc(Cl)c1)c1cccnc1Cl do in these assays?
TRb-SRC2 inh: inactive; TexasRed fluor: inactive; KDM4E inh: inactive; Tau ThT inhib: inactive; Tau FP inhib: inactive; Tau fluor cs: inactive

What do the screens show for `COc1cccc2c1C(=O)c1c(O)c3c(c(O)c1C2=O)C[C@@](O)(C(=O)CO)C[C@@H]3OC1C[C@@H](N)[C@H](O)[C@H](C)O1` (stereo partly specified)?
TRb-SRC2 inh: 14µM; TexasRed fluor: 40µM[fluorescent]; Tau ThT inhib: 5µM; Tau FP inhib: 25µM; Tau fluor cs: inactive

Results for Cc1ccc(SC2=C(Sc3ccc(C)cc3)C(=O)c3ccccc3C2=O)cc1 ?
TRb-SRC2 inh: inactive; TexasRed fluor: inactive; KDM4E inh: inactive; Tau ThT inhib: 3.2µM; Tau FP inhib: 14µM; Tau fluor cs: 2.5µM[quencher]

Results for CN1/C(=C\C=C2/SC(=S)N(CC(=O)O)C2=O)C(C)(C)c2ccccc21 ?
TRb-SRC2 inh: inconclusive; TexasRed fluor: 45µM[fluorescent]; KDM4E inh: inactive; Tau ThT inhib: 4µM; Tau FP inhib: inactive; Tau fluor cs: inconclusive

What do the screens show for `C/C(=N\NC(=O)c1ccccc1F)c1ccc2c(c1)Nc1ccccc1S2`?
TRb-SRC2 inh: inactive; TexasRed fluor: inactive; KDM4E inh: inactive; Tau ThT inhib: 2µM; Tau FP inhib: inconclusive; Tau fluor cs: 3.5µM[quencher]

What do the screens show for `Cc1nc2cc(NCc3ccccc3O)ccc2n1Cc1ccccc1`?
TRb-SRC2 inh: inactive; TexasRed fluor: inactive; KDM4E inh: 39.8µM; Tau ThT inhib: inconclusive; Tau FP inhib: inactive; Tau fluor cs: inconclusive

How did CCOC(=O)NNc1ccc2nonc2c1[N+](=O)[O-] do in these assays?
TRb-SRC2 inh: inactive; TexasRed fluor: inactive; KDM4E inh: 6.31µM; Tau ThT inhib: 12.6µM; Tau FP inhib: inconclusive; Tau fluor cs: inactive

How did O=C(COC(=O)[C@@H]1CC(O)CN1S(=O)(=O)c1ccc2c(c1)OCCO2)Nc1ccccc1F (stereo partly specified) do in these assays?
TRb-SRC2 inh: inactive; TexasRed fluor: inactive; KDM4E inh: inactive; Tau ThT inhib: inactive; Tau FP inhib: inactive; Tau fluor cs: inactive

What do the screens show for `COc1ccc(-c2nn(C)c3sc(C(=O)Nc4cc(OC)c(OC)c(OC)c4)cc23)cc1OC`?
TRb-SRC2 inh: inactive; TexasRed fluor: inactive; Tau ThT inhib: inconclusive; Tau FP inhib: inconclusive; Tau fluor cs: 2.5µM[quencher]

Results for N#CCNc1ccc([N+](=O)[O-])cc1C#N ?
TRb-SRC2 inh: inactive; TexasRed fluor: inactive; KDM4E inh: inactive; Tau FP inhib: inactive; Tau fluor cs: inactive

How did Cc1c(/C=N/Nc2nc3ccccc3[nH]2)c2ccccc2n1C do in these assays?
TRb-SRC2 inh: inactive; TexasRed fluor: inactive; KDM4E inh: inconclusive; Tau FP inhib: inactive; Tau fluor cs: 14µM[quencher]

Results for Cc1cccc(NC(=S)N(Cc2cccs2)Cc2cc3cc(C)cc(C)c3[nH]c2=O)c1 ?
TRb-SRC2 inh: inactive; TexasRed fluor: inconclusive; KDM4E inh: inactive; Tau ThT inhib: inactive; Tau FP inhib: inactive; Tau fluor cs: inactive

Results for Cc1nnc(NC(=O)c2nc(S(=O)(=O)Cc3ccccc3)ncc2Cl)s1 ?
TRb-SRC2 inh: inactive; TexasRed fluor: inactive; Tau ThT inhib: inconclusive; Tau FP inhib: inconclusive; Tau fluor cs: inactive

What do the screens show for `COc1ccc2[nH]c(=O)c(CN(Cc3cccs3)C(=S)Nc3cccc(C)c3)cc2c1`?
TRb-SRC2 inh: inactive; TexasRed fluor: inconclusive; KDM4E inh: inactive; Tau ThT inhib: inactive; Tau FP inhib: inconclusive; Tau fluor cs: inconclusive

What do the screens show for `S=C(Nc1cccc2ccccc12)NC1CCCCC1`?
TRb-SRC2 inh: inactive; TexasRed fluor: inactive; KDM4E inh: inconclusive; Tau ThT inhib: inactive; Tau FP inhib: inactive; Tau fluor cs: inactive

How did N#CC1=C(N)Oc2n[nH]c(-c3cccnc3)c2C1c1ccc([N+](=O)[O-])o1 (stereo unspecified) do in these assays?
TRb-SRC2 inh: inactive; TexasRed fluor: inactive; KDM4E inh: inactive; Tau ThT inhib: 13µM; Tau FP inhib: inconclusive; Tau fluor cs: inconclusive

How did Cc1ccc(-c2nnc(Nc3ccc(C(N)=O)cc3)c3ccccc23)cc1S(=O)(=O)N1CCCCC1 do in these assays?
TRb-SRC2 inh: inactive; TexasRed fluor: inconclusive; Tau ThT inhib: inactive; Tau FP inhib: 28µM; Tau fluor cs: inconclusive

How did CC1CC(C)(C)NCCNC(C)CC(C)(C)NCCN1 (stereo unspecified) do in these assays?
TRb-SRC2 inh: inactive; TexasRed fluor: inactive; KDM4E inh: inactive; Tau ThT inhib: inactive; Tau FP inhib: inactive; Tau fluor cs: inactive
